Screening results as filed in PubChem BioAssay.
Pf Dd2 inh: qHTS Primary assay for Inhibitors of Plasmodium falciparum Dd2 growth in vitro | P. falciparum Dd2 growth, SYBR Green, 72 h | Potency, µM (top dose mostly 28.9 µM), for the others: at the top dose activity, negative = inhibition, actives largely listed as inhibitors | 4.3% of 120,000 active; active = well fitted inhibition curve with a large enough effect;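 also: plate controls were DMSO vehicle for no effect and reference drug for full effect; nearly all actives have a fitted effect of over 65% in size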
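Infected erythrocytes (Dd2, 0.3% parasitemia, 2.5% hematocrit final) are added to compound in RPMI-1640/Albumax II medium, grown 72 h at 37C in low oxygen, then lysed with saponin/Triton-X containing SYBR Green and read by fluorescence.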
Starred values were filed as active, the others as inactive; i = inactive; [ ] = another dose, or the depositor's remark. Only a selection was taken, and hits are over-represented in it overall. Potency is read from the fitted curve at half-maximal effect.

SMILES	Pf Dd2 inh
CCC(=O)N1CCC2(CC1)c1[nH]c3ccc(OC)cc3c1CCN2C	-5.4%
Cc1nn(C)c(C)c1S(=O)(=O)N1C[C@@H](NS(C)(=O)=O)[C@H](C(C)C)C1	15.7%
CCCSc1nc2ccccc2c(=O)n1-c1ccccc1OC	-8.1%
Cc1ccccc1CNC(=O)c1ccc(-n2c(C)cc3c2CCCC3)cc1	10µM*
COCCn1cnc2ccc(-c3cccc(O)c3)nc2c1=O	-7.9%[44.1 µM]
OCc1cc(CC2(NCc3ccc(CO)o3)COC2)no1	18.6%[44.1 µM]
CC1CCCN(Cc2cn3c(-c4cccc(Br)c4)nnc3s2)C1 (centres undefined)	21.6%
COc1ccccc1CNC(=O)CSc1ncc2c(n1)-c1ccc(Cl)cc1N(Cc1ccccc1)S2(=O)=O	0.8%
O=C(c1ccoc1)N1CCc2nn(Cc3ccccc3)c(=O)n2CC1	7.2%
COCCNC(=O)c1c(OCC2CC2)cc(=O)n2c1CCOCC2	-11.8%
CN1CCC(C(=O)N2Cc3ccccc3CC3(CCCCN3Cc3ccncc3)C2)CC1 (centres undefined)	8.91µM*
Cc1ccc(NC(=O)C2CCN(S(=O)(=O)c3ccc4[nH]c5c(c4c3)CCCCC5)CC2)cc1	11.2µM*
Cc1cc(C(=O)Nc2ccc(-n3c(C)nc4ccccc4c3=O)cc2)ccc1[N+](=O)[O-]	-3.7%
Cc1ccc2nc(C3CCN(Cc4ccccc4)CC3)[nH]c(=O)c2c1	-5.4%
Cc1onc(-c2ccccc2)c1C(=O)N[C@@H]1CCC[C@@H](C(=O)N2CCN(C)CC2)CC(=O)N(C)C1	-16.7%
COc1ccc(Cl)cc1NC(=O)Cn1c(-c2ccc(F)cc2)nc(C)c(CCO)c1=O	14.1µM*
CC1CCN(c2ccc(CNC(=O)C3CCCN(S(C)(=O)=O)CCC(=O)NCC3)cc2)CC1 (centres undefined)	i
CC(=O)Nc1ccc(CN2C[C@@H](F)[C@@H](OCc3nc4cc(C)c(C)cc4[nH]3)C2)cc1	11.2µM*
CCOC(=O)CC1COCCN1C(=O)c1cn(Cc2ccc(F)cc2Cl)nn1 (centres undefined)	13.9%
CCc1ccc(NC(=O)C2CCCN(c3nnc(C)c4c(C)n(-c5ccccc5)nc34)C2)cc1 (centres undefined)	15.9%
CCOc1ccc2nc(N(Cc3cccnc3)C(C)=O)sc2c1	i
CCn1c2ccccc2c2cc(CN3CCN(Cc4cc(OC)c(O)c(OC)c4)CC3)ccc21	11.2µM*
COc1cccc(CN2CCc3nc(N4CCN(C)CC4)ncc3C2)c1	-22.3%
c1cnc2nc(C3CCCNC3)[nH]c2c1 (centres undefined)	15.1%[44.1 µM]
O=C(C1CCOCC1)N1CCCC(CCc2ccc(F)c(F)c2)C1 (centres undefined)	-3.7%
SMILES	Pf Dd2 inh
CC(C)c1noc([C@@H]2C[C@H]3C(=O)NCCCCCCN(C(=O)c4ccc(C#N)cc4)[C@H]3C2)n1	i
Fc1ccc2nc(CO[C@H]3CN(Cc4ccccc4)C[C@H]3F)[nH]c2c1	12.6µM*
CN1CCC2(C1)CN(Cc1ccccc1)c1ccc(C(=O)NCc3cccs3)cc12 (centres undefined)	7.08µM*
COc1ccc(Cl)cc1-c1ccc2c(c1)C(=O)N1CCN(C(=O)C3CCCCC3)C[C@@H]1C(=O)N2	i
Cc1cc(C)cc(NC(=O)CN2C(=O)CN=C(c3ccccc3)c3cc(Cl)ccc32)c1	-18.0%
CC(=O)c1ccc(N2C(=O)N(CC(=O)c3ccc(C)cc3)c3ccccc3S2(=O)=O)cc1	-21.5%
Cc1ccc(C(=O)N2CC[C@@H]3COCCN(C)[C@@H]3C2)s1	-9.8%
CN1C[C@H](NCc2ccc(F)cc2)CCC[C@@H](C(=O)NC2CCOCC2)CC1=O	i
O=C(c1nnn2cc(-c3ccc(F)cc3)[nH]c(=O)c12)N1CCCCC1	-1.0%
FC(F)(F)CN1C2CCC1CN(c1ccccn1)C2	9.0%[44.1 µM]
CC(=O)Nc1ccc(CN2CCC3(CN[S+](=O)([O-])c4cnccc4O3)C2)cc1 (centres undefined)	16.5%
COc1ccc(/C=C/c2ccc3c(c2)C(=O)N2C[C@@H](NC(=O)c4cccn4C)C[C@H]2C(=O)N3)cc1	-4.3%
Cc1nc(-c2ccc(F)cc2)n(CC(=O)Nc2cc(F)ccc2F)c(=O)c1CCO	-16.2%
COc1cc(C2c3c(-c4ccccc4O)n[nH]c3C(=O)N2Cc2ccco2)ccc1OCC(C)C (centres undefined)	2.24µM*
Cc1nc(-c2ccccc2Br)cc([C@H]2CN3CC[C@H]2C[C@@H]3CNC(=O)c2ccco2)n1	-6.5%
COc1cc(C2c3c(-c4c(C)cc(C)cc4O)n[nH]c3C(=O)N2CCO)cc(OC)c1OC (centres undefined)	i
CC1=C[C@@H](CNC(=O)C(=O)O)[C@H](C(C)C)C[C@H]1CC(=O)O	1.5%[44.1 µM]
Cc1cc(F)cc(CN2CCOc3cc([S+](=O)([O-])N(C)C)ccc3C2)c1	i
Cc1ccc2[nH]c(CN3CCCC4(CC3)CN(C)C(=O)O4)cc(=O)c2c1 (centres undefined)	-14.9%
CCn1ccc(C(=O)N2CCC3(CC2)CC(OCC2CC2)CCO3)n1 (centres undefined)	24.1%
Cc1ccc(S(=O)(=O)NC[C@H]2C[C@@H]3CCN2C[C@@H]3c2cc(-c3ccccc3Br)nc(C)n2)cc1	i
CCCNC(=O)c1ccc(-n2c(-c3ccccc3)cc3c2CCCCC3)cc1	-27.5%
CN1CCC(N(C)CC2CCCN(CCc3ccc(F)cc3)C2)CC1 (centres undefined)	8.91µM*
Cc1nc(-c2ccc(F)cc2)n(CC(=O)Nc2ccc(F)cc2)c(=O)c1CCO	i
CC(=O)N1CCc2nn(CC(=O)Nc3ccccc3C)c(=O)cc2C1	-16.1%
SMILES	Pf Dd2 inh
COCCN1C(=O)CS(=O)C12CCN(C(=O)Nc1ccc3c(c1)OCCO3)CC2 (centres undefined)	i
Cc1nc(C2CCCC2)cc([C@H]2CN3CC[C@H]2C[C@@H]3CNC(=O)CCCC(=O)O)n1	i
CCn1ccc(C(=O)N2CC(C(=O)NCCc3ccncc3)C3(CCOCC3)C2)n1 (centres undefined)	10.0%
COc1cc(NC(=O)Cn2c(-c3ccccc3)nc(C)c(CCO)c2=O)cc(OC)c1OC	-16.1%
CCC1(N2CCN(C(=O)COc3cccc(Cl)c3)CC2)CCN(S(C)(=O)=O)C1 (centres undefined)	i
CCOc1ccccc1NC(=O)N1CCCN(C(=O)C2CC2)C(c2ccccc2)CC(=O)NCC1 (centres undefined)	i
Cc1oc(C(O)c2ccccc2)nc1C(=O)Nc1ccc(C(=O)Nc2ccccc2)cc1 (centres undefined)	i
CC(NC(=O)C1CCCO1)C(=O)N1CCN(c2ccccn2)CC1 (centres undefined)	-5.8%
COC(=O)c1cccc(C(=O)N2CCC(Cc3nc(-c4ccc(F)cc4)no3)CC2)c1	10µM*
COc1ccc(NCCN2CCCC2)cc1	-8.0%[44.1 µM]
O=C(O)CCC1CCN(C(=O)c2ccccc2F)CC1	3.0%
O=C1Nc2ccccc2CC12CCN2Cc1ccc(C(F)(F)F)cc1 (centres undefined)	i
Cc1ccccc1C(=O)N1CCC2(CC1)CC(=O)N(c1ccccc1)c1ccccc1O2	i
O[C@@H]1C[C@@H](c2nc(-c3ccc4c(c3)OCO4)no2)N(Cc2cccc(OC(F)(F)F)c2)C1	-10.0%
COc1ccc(S(=O)(=O)N2CCCN(C)c3ccccc32)cc1	-25.7%
Cc1ccc(-c2ncc(NC(=O)c3ccccc3F)cn2)cc1	i
COc1ccc(-n2nc(C3CCCN(Cc4cccc5ccccc45)C3)[nH]c2=O)cc1 (centres undefined)	-18.3%
COc1ccc(C(=O)N2CCc3ccc(C(=O)O)cc32)cc1	22.6%
